Source: the supplement of paper PMC6555819

What was measured:
Assay in all cases: PBM binding z-score (relative to random genomic background probes); higher = stronger binding; sequences stand for … in GC…GCGATTGACAGCGTAGAATGAAGG
[1] = tested on: PPARg:RXRa DBDmut IVT, anti-RXR (DBD mutation: RXRa K156A/R161A, NR concentration 270 nM, RXRa partner concentration 90 nM)
In short: (§1)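 Binding buffer was PBS pH 7.4 with 2% milk, 0.02% Triton X-100, 1 mM DTT, 0.2 mg/mL BSA and 0.4 mg/ml salmon testes DNA. In it, ligand-free nuclear receptor dimers were incubated 1 h on custom Agilent 4×180K protein-binding microarrays carrying double-stranded probes. Antibodies against each partner (one per run) detected binding, and z-scores were calculated against random background probes after regression normalization of scanned fluorescence.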

[2] = tested on: PPARg:RXRa IVT, anti-PPARg (NR concentration 270 nM, RXRa partner concentration 90 nM)
In short: as §1

[3] = tested on: PPARg DBDmut:RXRa IVT, anti-PPARg (DBD mutation: PPARg1 K132A/R137A, NR concentration 270 nM, RXRa partner concentration 90 nM)
In short: as §1

[4] = tested on: PPARg DBDmut IVT, anti-PPARg (DBD mutation: PPARg1 K132A/R137A, NR concentration 270 nM)
In short: as §1

[5] = tested on: PPARg homodimer (NR concentration 180 nM)
In short: as §1

[6] = tested on: PXR:RXRa (NR concentration 270 nM, RXRa partner concentration 90 nM)
In short: as §1

[7] = tested on: PXR homodimer (NR concentration 270 nM)
In short: as §1

[8] = tested on: RARa:RXR (NR concentration 270 nM, RXRa partner concentration 90 nM)
In short: as §1

[9] = tested on: RARa homodimer (NR concentration 270 nM)
In short: as §1

[10] = tested on: RARb:RXRa (NR concentration 270 nM, RXRa partner concentration 90 nM)
In short: as §1

[11] = tested on: RARb homodimer (NR concentration 270 nM)
In short: as §1

[12] = tested on: RARg homodimer (NR concentration 270 nM)
In short: as §1

[13] = tested on: RXRa DBDmut IVT, anti-RXR (DBD mutation: RXRa K156A/R161A, NR concentration 90 nM)
In short: as §1

[14] = tested on: RXRa homodimer (NR concentration 180 nM)
In short: as §1

[15] = tested on: THRa:RXRa (NR concentration 90 nM, RXRa partner concentration 90 nM)
In short: as §1

[16] = tested on: THRa homodimer (NR concentration 90 nM)
In short: as §1

[17] = tested on: VDR homodimer (NR concentration 270 nM)
In short: as §1

Sequence | PBM binding z-score [1] | PBM binding z-score [2] | PBM binding z-score [3] | PBM binding z-score [4] | PBM binding z-score [5] | PBM binding z-score [6] | PBM binding z-score [7] | PBM binding z-score [8] | PBM binding z-score [9] | PBM binding z-score [10] | PBM binding z-score [11] | PBM binding z-score [12] | PBM binding z-score [13] | PBM binding z-score [14] | PBM binding z-score [15] | PBM binding z-score [16] | PBM binding z-score [17]
GATACAGGGTCAGCTAGAGGGCAGAGTATGGAAA | 1.36 | 2.69 | 1.37 | 0.18 | 4.2 | 4.38 | 0.747 | 5.63 | 1.68 | 4.51 | 4.04 | 5.53 | 1.71 | 4.61 | 3.18 | 1.05 | 1.68
TAGCCTAGGTCATTCAGGGGGCAGTATAGAAAGC | 2.78 | 4.86 | 5.63 | 7.07 | 4.21 | 4.22 | 1.22 | 5.41 | 0.982 | 4.45 | 4.09 | 5.84 | 2.37 | 4.33 | 3.8 | 2.11 | 3.36
ATCGTAAGGTCGTGAGGTGAGTATACAGAAAGGC | 0.0684 | 1.65 | 1.19 | 1.05 | 1.4 | 2.22 | 0.545 | 3.29 | 0.99 | 3.11 | 2.41 | 2.71 | 2.09 | 3.5 | 3.65 | 2.95 | 1.45
ATCGAAACGTCGACGAGGTGAGTATACACCGTTT | -0.306 | 0.572 | 0.364 | 1.43 | -0.489 | -0.346 | -0.33 | -0.0607 | 0.109 | -0.0586 | -0.247 | 0.527 | -0.148 | 0.362 | 1.1 | 0.23 | -0.146
